Compounds with a hit are over-represented: about 12% of the library has one in this group of screens.
Sm TGR block: qHTS Assay for the Inhibitors of Schistosoma Mansoni Peroxiredoxins | Schistosoma mansoni thioredoxin glutathione reductase (TGR), Q962Y6 | purified TGR, DTNB reduction, TNB absorbance 405 nm | Potency, µM (top dose mostly 114 µM), actives largely listed as inhibitors | 360,000 compounds, 3% hits; active = well fitted inhibition curve with a large enough effect; inconclusive = small, poorly fitted or top-dose-only effect; inactive = no such curve, though single readings can be large or run the other way; note: nearly all actives have a fitted effect of over 60% in size
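TGR 20 nM + NADPH 100 uM (dispensed conc.), cpd preinc 15 min RT; start with NADPH (500 uM addition) then DTNB (15 mM addition). Kinetic TNB absorbance, 405 nm filter. Four-parameter Hill fit across titration.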
Cycloheximide cs: Cycloheximide Counterscreen for Small Molecule Inhibitors of Shiga Toxin. cell reporter, cycloheximide protein synthesis inhibition counterscreen. max response, %. 300,000 compounds, 12% hits. AID 2314, 2010; in the data active = max response mostly above about 13%, no sharp cut-off; inactive = mostly below about 14%; note: read at 38.3 µM for the half of the compounds with a filed dose
FMDV inh: High Throughput Screening for Foot and Mouth Disease Virus Antivirals; FMDV antiviral cell-based qHTS; Potency, µM (top dose mostly 57.9 µM), most hits filed as inhibitors; 410,000 compounds, 1.2% hits; calls by dose curve; tested in HEK293T cells; note: read-out not given here; nearly all actives have a fitted effect of over 45% in size
Shiga toxin inh: A qHTS for Small Molecule Inhibitors of Shiga Toxin; 290,000 compounds, 9.2% hits; Vero cells, Shiga toxin protein synthesis inhibition reporter; inhibition, % at 38.7 µM; in the data active = inhibition mostly above about 28%, no sharp cut-off; inactive = mostly below about 43%
Large screens that a line does not name were inactive.

C[C@@H](C(=O)NCCc1ccccc1)N1C(=O)N2CCc3c([nH]c4ccccc34)[C@@]2(C)C1=O	Cycloheximide cs 19, Shiga toxin inh 21
Fc1cccc(/C=N/Nc2nccnc2Cl)c1	Cycloheximide cs 48, Shiga toxin inh 98
COC(=O)C1CCN(Cc2ccc3c(c2)CN(C(=O)c2ccc(-n4cnnn4)cc2)CCO3)CC1	none (no result: Sm TGR block, Cycloheximide cs, Shiga toxin inh)
Cc1cc(Cl)ccc1NS(=O)(=O)c1c(C(=O)N2CCC(C)CC2)c(C)n(C)c1C	none (no result: Cycloheximide cs, Shiga toxin inh)
Cc1cc(Cl)ccc1OCCCC(=O)Nc1cccnc1	FMDV inh inconclusive
CN1C(C(=O)NCc2cccc(C(F)(F)F)c2)CC2Cn3c(nc4cc5ccccc5cc43)C21 (stereo unspecified)	FMDV inh inconclusive
O=C(NCCc1ccc(C(F)(F)F)cc1)C1CCC(=O)N(CCCN2CCCC2=O)C1 (stereo unspecified)	Cycloheximide cs 11.8
Cc1ccc(NC2=CC(c3ccccc3F)N(c3ccc(C)cc3)C2=O)cc1 (stereo unspecified)	Sm TGR block inconclusive (no result: Cycloheximide cs, Shiga toxin inh)
CCCCNC(=O)CO/N=C(\C)c1cc2ccccc2o1	Cycloheximide cs 54, Shiga toxin inh 77
COc1cc(=O)n2c(c1C(=O)NC(C)c1ccco1)CCN(Cc1ccccc1C(F)(F)F)CC2 (stereo unspecified)	none (no result: Sm TGR block, Cycloheximide cs, Shiga toxin inh)
CC(C)NC(=O)C(Cc1ccccc1)N1C(=O)c2ccccc2C1=O (stereo unspecified)	none (no result: FMDV inh)
CC(C)(C)c1ccc(C(=O)c2cn[nH]c2-c2ccccc2O)cc1	Cycloheximide cs 42, Shiga toxin inh 58
COc1cc(CN2CCCC(C(=O)c3sccc3C)C2)cc(OC)c1O (stereo unspecified)	Sm TGR block 15.8µM
Cc1ccc(C)c(N)c1	none (no result: Cycloheximide cs, Shiga toxin inh)
Cc1ccc(NC(=S)N2CCCC2)cc1C	Cycloheximide cs 25
CC(=NNC(=O)c1ccccc1N)c1ccccc1O	none (no result: Sm TGR block, Cycloheximide cs, Shiga toxin inh)
COc1ccc(NS(=O)(=O)c2cc3[nH]c(=O)c(=O)[nH]c3cc2C)cc1Cl	none (no result: Cycloheximide cs, Shiga toxin inh)
COCCNC(=O)/C(C#N)=C/c1cc(C)n(C2CCCCC2)c1C	Cycloheximide cs 28, Shiga toxin inh 69
Cc1nn(-c2ccccc2)c2c1N(CC(=O)N1CCN(c3ccc(F)cc3)CC1)C(=O)CS2	none (no result: Cycloheximide cs, Shiga toxin inh)
O=C(NCc1ccco1)c1ccc2nc3sc4c(c3c(=O)n2c1)CCCC4	Sm TGR block 11µM, Cycloheximide cs 60, Shiga toxin inh 99 (no result: FMDV inh)
CN(Cc1ccccc1)c1oc(COc2ccccc2F)nc1C#N	Shiga toxin inh 88.8
Fc1ccc([C@@H]2Nc3ccccc3[C@@H]3C=CC[C@@H]32)cc1	Sm TGR block 5.6µM (no result: Cycloheximide cs, Shiga toxin inh)
C=COC(=O)CSc1nc(-c2cccs2)ccc1C#N	Cycloheximide cs 31
Cc1ccc(CCNC(=O)c2ccc(CSCc3ccccc3C)o2)cc1	none (no result: Cycloheximide cs, Shiga toxin inh)
Cc1cccc(OCCCC(=O)Nc2nccs2)c1	Sm TGR block inconclusive, FMDV inh inconclusive
Cc1ccc2cc(CN(Cc3ccc4c(c3)OCO4)Cc3nnnn3Cc3ccco3)c(=O)[nH]c2c1	Sm TGR block inconclusive
CCCc1cc(C(=O)NCCc2ccc(OC)c(OC)c2)no1	none
S=C(Nc1ccccc1Cl)N1CCCCCC1	none
CC1Cc2ccccc2N1S(=O)(=O)c1cnc(Cl)c(Br)c1 (stereo unspecified)	Sm TGR block 7.9µM, FMDV inh inconclusive
O=C(c1ccc(Cl)cc1)c1cnc(Nc2ccccc2Cl)s1	Cycloheximide cs 50, Shiga toxin inh 120
Cc1cc(C)c2c(CC(=O)Nc3nnc(CC(C)C)s3)coc2c1	none (no result: Cycloheximide cs, Shiga toxin inh)
COC(=O)c1ccc(NC(=O)N2CCCC(C(=O)c3ccccc3OC)C2)cc1 (stereo unspecified)	FMDV inh inconclusive
N#Cc1nc(COc2ccccc2F)oc1NCCc1ccccc1	Cycloheximide cs 27.2, Shiga toxin inh 56.9
O=C(Nc1ccc(Cl)cc1)Nc1nc(-c2ccccc2O)cs1	FMDV inh inconclusive, Shiga toxin inh 20
COc1ccc(Oc2ccc(N/C=C3/CCCC3=O)cc2)cc1	none
Cc1ccc(NC(=O)COC(=O)/C=C/c2ccco2)cc1S(=O)(=O)N(C)C	Sm TGR block 25µM
Cc1ccc(NC(=O)COC(=O)c2ccc(Cl)cc2)cc1S(=O)(=O)N(C)C	none
c1ccc2c(c1)nc(-c1ccncc1)n2CCNc1nc(CN2CCCCC2)cs1	none
CC(=O)c1cccc(Nc2nc(-c3sc(C)nc3C)cs2)c1	Cycloheximide cs 12, FMDV inh inconclusive
COC(=O)c1ccc(C2Nc3c(C)cc(C)cc3C3C=CCC32)cc1 (stereo unspecified)	Sm TGR block 1.1µM (no result: Cycloheximide cs, Shiga toxin inh)
CC(=O)Nc1ccc(-n2c(CCC(=O)O)ccc2-c2ccc(Br)cc2)cc1	Sm TGR block 35µM (no result: Cycloheximide cs, Shiga toxin inh)
C/C(=N/NS(=O)(=O)c1ccc(F)cc1)c1ccncc1	none
CNC(=S)N(Cc1ccco1)Cc1cc2cc3c(cc2[nH]c1=O)OCCO3	Sm TGR block 14µM
O=C1CCC(=O)N1OCCOc1ccc2c(c1)CCC2	Cycloheximide cs 24.0, Shiga toxin inh 47.1
NC1=NC(=Nc2cccc(S(N)(=O)=O)c2)c2ccccc21	none
CN(C)C(CNC(=O)c1cc(-c2ccco2)nc2ccccc12)c1ccccc1 (stereo unspecified)	none (no result: Sm TGR block, Cycloheximide cs, Shiga toxin inh)
COc1ccc(NC(=O)NC2CCCc3ccccc32)cc1OC (stereo unspecified)	Cycloheximide cs 33, Shiga toxin inh 31
CCOc1ccccc1NC(=O)Nc1cc(C(=O)NCc2ccc(C)cc2)ccc1N1CCCC1	none (no result: Cycloheximide cs, Shiga toxin inh)
CCc1nc(-c2cc(S(=O)(=O)N3CCN(c4ccccc4)CC3)ccc2OC)no1	none (no result: Cycloheximide cs, Shiga toxin inh)
O=C(O)c1cccc(COc2ccc3c(c2)CCC3)c1	Cycloheximide cs 35, FMDV inh 2.8µM
O=C(O)c1ccc(NC(=S)N2CCCCC2)cc1	none
CC1CN(C(=O)CCC(=O)NCCc2ccccc2)c2ccccc2O1 (stereo unspecified)	Cycloheximide cs 25, Shiga toxin inh 35
Cc1cccc(C(=O)OCC(=O)Nc2nccs2)c1	Cycloheximide cs 19
Cn1nc(C(=O)Nc2nc3ccccc3[nH]2)ccc1=O	Sm TGR block inconclusive, Cycloheximide cs 46.2, Shiga toxin inh 84.0
COc1ccc(CCNC(=O)c2cc(=O)c3cc(C)c(C)cc3o2)cc1OC	none (no result: Cycloheximide cs, Shiga toxin inh)
Cn1c(=O)oc2cc(S(=O)(=O)N3CCCC(C(=O)N4CCN(c5ccccc5F)CC4)C3)ccc21 (stereo unspecified)	FMDV inh 20µM (no result: Cycloheximide cs, Shiga toxin inh)
COc1ccc(-n2nc(C(=O)NCC(=O)N3CCCCCC3)c3ccccc3c2=O)cc1OC	Cycloheximide cs 24.3
COc1cccc(NS(=O)(=O)c2ccc3c(c2)NC(=O)C(C)S3)c1 (stereo unspecified)	none
O=C(Nc1ccc(Cl)cc1)Nc1nc(-c2sccc2Br)cs1	none
Cc1ccc2nc(-c3cccc(NC(=O)c4ccc5c(c4)OCCO5)c3)oc2c1	Cycloheximide cs 20
O=C(c1ccc(Br)cc1)c1cn[nH]c1-c1ccccc1O	none
CSc1nnc(C)c(=O)n1COC(=O)c1ccc([N+](=O)[O-])cc1	Sm TGR block inconclusive
O=C(/C=C/Nc1ccc(F)cc1F)c1cccs1	Cycloheximide cs 46, FMDV inh 20µM, Shiga toxin inh 49
Cc1cc(C)cc(NC(=O)CSc2ccc(-c3ccco3)nn2)c1	Sm TGR block 22.4µM, FMDV inh inconclusive
Cc1ccc(S(=O)(=O)Nc2cccc3ncccc23)s1	FMDV inh 28.2µM
O=C(c1ccc(C(F)(F)F)cc1)C1CCCN(Cc2ccncc2)C1 (stereo unspecified)	FMDV inh inconclusive
COc1ccc(C(=O)N/N=C(\C)c2ccc3c(c2)C2C=CCC2C(c2ccccc2)N3)cc1 (stereo unspecified)	Sm TGR block 10µM, Cycloheximide cs 20

Screening results (PubChem BioAssay)
